Screening data (PubChem)
EBV gp42 block: blocks Epstein-Barr virus glycoprotein 42 binding | 220,000 compounds, 0.42% hits | Fluorescence polarization binding assay, mP read-out | Q1HVG2 | inhibition, % (tested at 21.74 µM) | AID 1085; in the data active = inhibition above about 50%
Target sequence (Q1HVG2 whole entry, looked up): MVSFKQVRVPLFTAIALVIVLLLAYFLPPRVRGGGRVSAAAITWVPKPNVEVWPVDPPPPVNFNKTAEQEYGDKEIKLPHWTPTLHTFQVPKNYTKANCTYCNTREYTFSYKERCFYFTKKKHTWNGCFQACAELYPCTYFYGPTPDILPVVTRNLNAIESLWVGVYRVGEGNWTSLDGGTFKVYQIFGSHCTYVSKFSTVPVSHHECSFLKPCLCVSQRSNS
Bcl-xL primary: blocks human Bcl-xL binding to Bim BH3 peptide; Q07817; GST-Bcl-xL / FITC-Bim BH3 peptide fluorescence polarization; inhibition, % at 10.9 µM; 320,000 compounds, 0.7% hits; AID 2129;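 active = inhibition above the mean of all tested compounds plus 3 SD, cutoff set per campaign, cut at about 30% in these data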;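 note: 0% = DMSO wells and 100% = unlabeled Bim-BH3 peptide competitor; inhibitors lower millipolarization by displacing the labeled peptide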
Target sequence (Q07817 whole entry, looked up): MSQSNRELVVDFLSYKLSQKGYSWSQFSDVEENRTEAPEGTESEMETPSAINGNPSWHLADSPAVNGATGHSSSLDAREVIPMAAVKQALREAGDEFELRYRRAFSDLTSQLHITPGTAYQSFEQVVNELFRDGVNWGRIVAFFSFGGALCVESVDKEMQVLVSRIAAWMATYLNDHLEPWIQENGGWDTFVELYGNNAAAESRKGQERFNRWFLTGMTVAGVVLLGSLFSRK
GLD-1 RNA inh: GLD-1-TGE RNA interaction inhibition (C. elegans); 320,000 compounds, 0.44% hits; purified GLD-1 + fluorescein TGE RNA, fluorescence polarization; inhibition, % at 5.96 µM;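 active = percent inhibition above a per-plate cutoff, the plate mean of test compounds plus 3 SD, cut at about 30% in these data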;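 note: 0% = DMSO wells with GLD-1 and probe and 100% = wells lacking GLD-1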
MCL1-BIM inh: inhibitors of human MCL1 binding to BIM-BH3 peptide; GST-MCL1 / FITC-Bim-BH3 fluorescence polarization; inhibition, % at 10.9 µM; 320,000 compounds, 0.68% hits;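 active = inhibition above the mean inhibition of all tested compounds plus 3 SD, set per campaign, cut at about 40% in these data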;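 note: 0% = DMSO wells and 100% = unlabeled Bim-BH3 peptide control; higher means more loss of mP so more displacement of Bim peptide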
E coli Lon inh: inhibitors of E. coli Lon protease. purified E. coli Lon protease, fluorescence polarization. 360,000 compounds, 0.42% hits. P0A9M0. inhibition, % at 7.94 µM; in the data active = inhibition above about 13%, passing the limit was not always enough;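 note: 0% = enzyme with probe and DMSO and 100% = no enzyme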
MEX-5 binding: C. elegans MEX-5 TCR-2 RNA binding activity; Q9XUB2; MEX-5/FITC-TCR2 RNA binding, fluorescence polarization; stronger effect = lower value; activity score (negative = inhibition of binding), % at 10 µM; 300,000 compounds, 0.38% hits; AID 1832;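 active = inhibition past about -25% in most replicates, and total fluorescence under double the plate's negative control median, limit read from the data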;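 note: 0% = DMSO and -100% = 5 µM competing unlabeled TCR2 RNA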
E coli Lon conf: E. coli Lon inhibition confirmation. shares compounds with E coli Lon inh. purified E. coli Lon, fluorescence polarization. inhibition, % at 7.94 µM. 1,400 compounds, 31% hits. AID 602230; in the data active = inhibition above about 16%;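 note: 0% = enzyme with probe and DMSO and 100% = no enzyme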
An asterisk follows results filed as active. Compounds with a hit are over-represented: about 1.4% of the library has one in this group of screens.

O=C(Nc1cccc(Cl)c1Cl)c1csc([C@@H]2O[C@H](CO)[C@H](O)[C@H](O)[C@H]2O)n1 was read as E coli Lon inh 15* and E coli Lon conf 2.
O=C(NCCS(=O)(=O)N1CCN(c2ccccc2F)CC1)C1CC(=O)N(c2ccc(F)cc2)C1 (centres undefined) was read as Bcl-xL primary -1, GLD-1 RNA inh 2, MCL1-BIM inh -5, E coli Lon inh 75*, MEX-5 binding -1 and E coli Lon conf -8.
c1ccc2[nH]c(CN3CCOCC3)nc2c1 was read as EBV gp42 block 8, Bcl-xL primary 2, GLD-1 RNA inh 2, MCL1-BIM inh 0, E coli Lon inh -1 and MEX-5 binding -1.
For CCOC(=O)c1c(C)[nH]c(C2=NNC(=NC3CC3)SC2)c1C the results were EBV gp42 block -10, Bcl-xL primary 10, GLD-1 RNA inh 2, MCL1-BIM inh 4, E coli Lon inh -10 and MEX-5 binding -1.
CCCc1nc2ccc(Cl)cn2c1Cc1ccsc1 was read as E coli Lon inh 25* and E coli Lon conf 6.
`O=C(Nc1ccc(C(=O)N2CCCCC2)cc1)C1CCC1` gave E coli Lon inh -7.
`Oc1ccc(Nc2nc(-c3ccccc3F)nc3ccccc23)cc1` gave Bcl-xL primary 2, GLD-1 RNA inh 4, MCL1-BIM inh 6, E coli Lon inh 17*, MEX-5 binding 0 and E coli Lon conf 8.
For CCOc1ccc(NC(=O)CN(C)CC(=O)Nc2ccc(F)c(F)c2F)cc1OCC the results were EBV gp42 block -18, Bcl-xL primary -10, GLD-1 RNA inh 6, MCL1-BIM inh -4, E coli Lon inh -7 and MEX-5 binding -4.
`COc1cc(OC)c(C2Nc3ccccc3NC3=C2C(=O)CC(C)(C)C3)cc1OC` (centres undefined) gave Bcl-xL primary 4, GLD-1 RNA inh 5, MCL1-BIM inh 10, E coli Lon inh 17*, MEX-5 binding -1 and E coli Lon conf -8.
CCOC(=O)c1ccc2ncc(C(=O)OCC)c(NCCN(C)C)c2c1 was read as Bcl-xL primary 7, GLD-1 RNA inh 10, MCL1-BIM inh 9, E coli Lon inh 22*, MEX-5 binding 1 and E coli Lon conf 1.
Screening CCCCNC(=O)C1(C)CCCCN1C(=O)c1sccc1C (centres undefined) returned E coli Lon inh 22* and E coli Lon conf -1.
For CC(=O)O[C@@H]1[C@H](OC(=O)CC(C)C)c2c(ccc3ccc(=O)oc23)OC1(C)C the results were EBV gp42 block -11, Bcl-xL primary 0, GLD-1 RNA inh 3, MCL1-BIM inh -2, E coli Lon inh 113*, MEX-5 binding 0 and E coli Lon conf -6.
For COc1ccccc1OCCNC(=O)c1c(-c2ccccc2Cl)noc1C the results were Bcl-xL primary -1, GLD-1 RNA inh 10, MCL1-BIM inh 2, E coli Lon inh -3 and MEX-5 binding 5.
For Cc1ccc(CS(=O)Cc2ccc(C(=O)NCc3ccccc3Br)o2)cc1 (centres undefined) the results were Bcl-xL primary 3, GLD-1 RNA inh 2, MCL1-BIM inh 8, E coli Lon inh -4 and MEX-5 binding 2.
CNc1c2cccc(C)c2nc2c(C(=O)NCCN(C)C)cccc12 was read as E coli Lon inh 178* and E coli Lon conf 195*.
`Cc1ccc(OCC(=O)N/N=C2\CC(=O)CC(C)(C)C2)c(Br)c1` gave E coli Lon inh 15*, MEX-5 binding 3 and E coli Lon conf -7.
For CC1C(=O)C(C)C(c2ccco2)NC1c1ccco1 (centres undefined) the results were EBV gp42 block -19, Bcl-xL primary 0, GLD-1 RNA inh -2, MCL1-BIM inh -4, E coli Lon inh 24*, MEX-5 binding -2 and E coli Lon conf -5.
